Experimental data reported in PubChem BioAssay AID1159580 (chemical genetic matrix, 2015).
Where “and” joins values, the source holds several entries; their conditions need not be identical. Identical values can stand only once. The whole screen tested about 5,500 compounds, of which about 2,000 (36%) were called active. Not shown: some 18% with an inconclusive outcome. Cut-off read from the data, not from the text of the source: active = normalized growth mostly below about 0.91 (no sharp cut-off); inconclusive = no clear call, values can overlap the other calls; inactive = mostly above about 0.92. Some of the results follow.

Assay: chemical genetic growth profiling, strain panel (AID 1159580);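 note: tested at 20 µM; growth read once vehicle control cultures reached saturation at 30 °C; 1 = growth at the plate median or of vehicle wells; lower values mean less growth of the strain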
Conditions: S. cerevisiae deletion strains, growth OD

Measured: normalized growth

N#Cc1c(Cl)cccc1Cl
inactive: locus YAL013W, strain DEP1, hits give low values 1.01 | locus YAL021C, strain ccr4, hits give low values 1.01 | locus YAL026C, strain drs2, hits give low values 0.988 | locus YAL030W, strain snc1, hits give low values 0.979 | locus YBL061C, strain skt5, hits give low values 0.979 | locus YBR009C, strain hhf1, hits give low values 0.959 | locus YBR021W, strain FUR4, hits give low values 1.02 | locus YBR023C, strain chs3, hits give low values 0.981 | locus YBR171W, strain sec66, hits give low values 0.982 | locus YBR229C, strain ROT2, hits give low values 1.01 | locus YBR231C, strain swc5, hits give low values 0.98 | locus YBR279W, strain paf1, hits give low values 0.983 | locus YCL011C, strain gbp2, hits give low values 0.954 | locus YCL016C, strain dcc1, hits give low values 0.983 | locus YCL029C, strain bik1, hits give low values 1.01 | locus YCL069W, strain vba3, hits give low values 0.98 | locus YCR088W, strain abp1, hits give low values 0.985 | locus YDL005C, strain med2, hits give low values 0.977 | locus YDL035C, strain GPR1, hits give low values 1.01 | locus YDL040C, strain nat1, hits give low values 0.991 | locus YDL074C, strain BRE1, hits give low values 1.03 | locus YDL101C, strain DUN1, hits give low values 1.01 | locus YDL134C, strain PPH21, hits give low values 1 | locus YDL185W, strain tfp1, hits give low values 1.01 | locus YDL192W, strain arf1, hits give low values 1.01 | locus YDR001C, strain nth1, hits give low values 0.977 | locus YDR069C, strain doa4, hits give low values 0.983 | locus YDR101C, strain arx1, hits give low values 1.01 | locus YDR137W, strain rgp1, hits give low values 1.01 | locus YDR150W, strain NUM1, hits give low values 1.01 | locus YDR159W, strain sac3, hits give low values 0.995 | locus YDR162C, strain NBP2, hits give low values 1.01 | locus YDR195W, strain ref2 0.991 | locus YDR297W, strain sur2, hits give low values 0.972 | locus YDR318W, strain mcm21, hits give low values 1.01 | locus YDR334W, strain swr1, hits give low values 0.952 | locus YDR335W, strain msn5, hits give low values 0.977 | locus YDR388W, hits give low values 1.01 | locus YDR392W, strain spt3, hits give low values 1 | locus YDR502C, strain sam2, hits give low values 1.01 | locus YEL003W, strain gim4, hits give low values 0.969 | locus YEL037C, strain rad23, hits give low values 0.981 | locus YEL061C, strain CIN8 (second series), hits give low values 0.98 | locus YEL061C, strain CIN8, hits give low values 1.01 | locus YER015W, strain faa2, hits give low values 0.98 | locus YER016W, strain bim1, hits give low values 0.979 | locus YER110C, hits give low values 1 | locus YER111C, strain swi4, hits give low values 0.965 | locus YER155C, strain BEM2 (second series), hits give low values 0.975 | locus YER155C, strain BEM2, hits give low values 1.01 | locus YER167W, strain BCK2, hits give low values 1.01 | locus YFR010W, strain ubp6, hits give low values 0.98 | locus YGL078C, strain dbp3, hits give low values 1.01 | locus YGL086W, strain mad1, hits give low values 1.01 | locus YGL167C, strain pmr1, hits give low values 0.978 | locus YGL173C, strain kem1, hits give low values 0.99 | locus YGL227W, strain vid30, hits give low values 0.974 | locus YGL240W, strain doc1, hits give low values 0.965 | locus YGL248W, strain PDE1, hits give low values 1 | locus YGL253W, strain hxk2, hits give low values 0.987 | locus YGR078C, strain PAC10, hits give low values 1.01 | locus YGR135W, strain pre9, hits give low values 1.01 | locus YGR229C, strain SMI1, hits give low values 1.02 | locus YGR252W, strain gcn5, hits give low values 1.09 | locus YHR013C, strain ard1, hits give low values 1.02 | locus YHR027C, strain rpn1, hits give low values 0.977 | locus YHR030C, strain SLT2, hits give low values 1.02 and 0.941 | locus YHR079C, strain IRE1 (second series), hits give low values 1.01 | locus YHR079C, strain IRE1, hits give low values 0.965 | locus YHR094C, strain hxt1, hits give low values 1.01 | locus YHR129C, strain ARP1, hits give low values 1.01 | locus YHR142W, strain chs7, hits give low values 0.976 | locus YHR200W, strain rpn10, hits give low values 1.01 | locus YIL066C, strain RNR3, hits give low values 1.04 | locus YIL073C, strain SPO22, hits give low values 1.03 | locus YIL125W, strain kgd1, hits give low values 1.01 | locus YIR030C, strain dcg1, hits give low values 1.02 | locus YJL092W, strain hpr5, hits give low values 0.976 | locus YJL095W, strain BCK1 (second series), hits give low values 0.997 | locus YJL095W, strain BCK1, hits give low values 0.999 and 0.941 | locus YJL115W, strain asf1, hits give low values 0.959 | locus YJL129C, strain trk1, hits give low values 0.976 | locus YJL134W, strain LCB3, hits give low values 1.01 | locus YJL154C, strain vps35, hits give low values 0.978 | locus YJL164C, strain tpk1, hits give low values 0.996 | locus YJL166W, strain qcr8, hits give low values 0.978 | locus YJL168C, strain set2, hits give low values 1.01 | locus YJL187C, strain SWE1 (second series), hits give low values 1.01 | locus YJL187C, strain SWE1, hits give low values 0.988 | locus YJR043C, strain POL32, hits give low values 1.02 | locus YJR066W, strain TOR1, hits give low values 0.936
